Compound activity deposited in PubChem BioAssay by National Center for Advancing Translational Sciences (NCATS).
An excerpt weighted towards active compounds, which were near 7.1% of everything screened.
MCF10A rereplic: inducers of DNA re-replication in MCF 10A breast cells | MCF 10A DNA re-replication, Hoechst nuclear intensity, 48 h | Potency, µM (highest dose often 46.1 µM), actives largely listed as activators | hit rate 2.9% among 350,000 | AID 624296; note: nearly all actives have a fitted effect of over 50% in size
ELG1 genotox: induces genotoxicity in HEK293T cells with luciferase-tagged ELG1; HEK293T ELG1-luciferase reporter, luminescence, 16 h; Potency, µM (doses to about 46 µM), hits mostly activators; hit rate 1.3% among 330,000; note: nearly all actives have a fitted effect of over 60% in size
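DMSO vehicle served as control against compound-treated ELG1-luciferase HEK293T cells; exposure lasted 16 hr at 37 °C and 5% CO2, followed by ONE-Glo luminescence detection after 30 min.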
A-T KAP1 phos: potential ataxia-telangiectasia treatment; F2112 A-T fibroblasts, KAP-1 phosphorylation AlphaLISA; neocarzinostatin DNA damage 30 min before lysis; Potency, µM (titrated, usually from 57.5 µM), most hits filed as activators; hit rate 0.19% among 320,000; AID 485349; note: nearly all actives have a fitted effect of over 45% in size
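ATM-like activity read as KAP-1 phosphorylation via AlphaLISA donor/acceptor antibody pairs after lysis and 6 hr at 25C. Cells were ATM-null patient fibroblasts (F2112, hTERT), dosed 60 min, then exposed to the DSB inducer NCS for 30 min.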
ELG1 DNA repair: blocks ELG1-dependent DNA repair in HEK293T cells | HEK293T ELG1-luciferase reporter, luminescence, 16 h; DNA damage induced by 5-fluorouridine | Potency, µM (highest dose often 46.1 µM), usual class: inhibitors | hit rate 2.3% among 330,000; note: nearly all actives have a fitted effect of over 55% in size
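Quantitative HTS, concentration-response format. 2,000 cells/well co-treated with 5-fluorouridine and compound, 16 hr in 5% CO2 at 37 °C; ONE-Glo luminescence read after 30 min.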
SW480 rerep: inducers of DNA re-replication in SW480 colon cancer cells; hit rate 1.8% among 340,000; SW480 DNA re-replication, Hoechst DNA content imaging, 48 h; AID 624297; Potency, µM (series often up to 46.1 µM), actives largely listed as activators; note: nearly all actives have a fitted effect of over 55% in size
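Readout is total intensity of Hoechst-stained nuclei, excited at 405 nm and collected at 500-530 nm. Compound treatment lasted 48 hr at 37 C in 5% CO2 before staining.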
p53 reactivation: re-activators of mutant p53 | H1299 p53-A138V BP100-luciferase reporter, luminescence, 24 h | Potency, µM (doses to about 92.2 µM), most hits filed as activators | hit rate 0.063% among 320,000 | AID 504706; note: nearly all actives have a fitted effect of over 45% in size
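p53-null H1299 cells stably carrying temperature-sensitive p53-A138V and a BP100-luciferase reporter were pinned with compounds (4-point, 1:5 series) and held 24 hrs at 37 deg C. Luminescence was read 10 min after detection reagent.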
A number is an active result; [ ] = dose if it differs, or a comment. Calls come from the whole dose curve; as a rule, active = well fitted curve in the direction sought with a large enough effect; inconclusive = small, poorly fitted or top-dose-only effect, or another doubt; inactive = no such curve, though single readings can be large; an effect the other way counts as inactive or inconclusive.

Results for O=C(Nc1cccc(/C=C/c2ccccn2)c1)c1ccc(-n2cncn2)c([N+](=O)[O-])c1 ?
MCF10A rereplic: inconclusive; ELG1 genotox: inactive; A-T KAP1 phos: inactive; ELG1 DNA repair: 9.2µM; SW480 rerep: inactive; p53 reactivation: inactive

How did CCn1c(SCC(=O)N/N=C\c2ccccc2OCC(=O)O)nnc1-c1ccc(Cl)cc1 do in these assays?
MCF10A rereplic: inactive; ELG1 genotox: inactive; A-T KAP1 phos: inactive; ELG1 DNA repair: inactive; SW480 rerep: inactive; p53 reactivation: inactive

Results for O=C(c1ccc(Cl)c(Cl)c1)N1CCC(=O)N(C(COCc2cccc(Cl)c2)Cc2ccccc2)CC1 (stereo not given) ?
MCF10A rereplic: 23µM; ELG1 genotox: inactive; A-T KAP1 phos: inactive; ELG1 DNA repair: inconclusive; SW480 rerep: inconclusive; p53 reactivation: inactive

Results for COc1cc2c3nnc(-c4ccc(F)cc4)c-3cn(Cc3ccccc3F)c2cc1OC ?
MCF10A rereplic: 9.2µM; ELG1 genotox: inconclusive; A-T KAP1 phos: inactive; ELG1 DNA repair: inconclusive; SW480 rerep: inconclusive; p53 reactivation: inconclusive

What do the screens show for `CCOC(=O)/C(C#N)=C\c1cn(C)c2ccccc12`?
MCF10A rereplic: inactive[9.22 µM]; ELG1 genotox: inactive; A-T KAP1 phos: inconclusive; ELG1 DNA repair: 5.8µM; SW480 rerep: inactive; p53 reactivation: inactive

Results for CC(C)(C)S(=O)N1Cc2cc(CO)cc(CCO)c2[C@@H]1CCO (stereo not given in full) ?
MCF10A rereplic: inconclusive; SW480 rerep: inactive

Results for O=C(c1ccccc1)C(CN1CCCCC1)c1ccccc1 (stereo not given) ?
MCF10A rereplic: 4.11µM; SW480 rerep: 1.46µM

Results for Cc1ccc(S(=O)(=O)CCc2nc3ccccc3n2CCC#N)cc1 ?
MCF10A rereplic: 18µM; ELG1 genotox: inactive; A-T KAP1 phos: inactive; ELG1 DNA repair: inactive; SW480 rerep: inconclusive; p53 reactivation: inactive

Results for COc1cccc(/C=N/Nc2cc(N3CCOCC3)ncn2)c1O ?
MCF10A rereplic: inconclusive; ELG1 genotox: inconclusive; A-T KAP1 phos: inactive; ELG1 DNA repair: 12µM; SW480 rerep: inconclusive; p53 reactivation: inactive

What do the screens show for `CC1CCN(C(=O)C(NS(=O)(=O)c2cccc3nsnc23)C(C)C)CC1` (stereo not given)?
MCF10A rereplic: inactive; ELG1 genotox: inactive; A-T KAP1 phos: inactive; ELG1 DNA repair: inactive; SW480 rerep: inactive; p53 reactivation: inactive

Results for CN1CCSc2ccc(C(=O)Nc3cc(F)ccc3F)cc21 ?
MCF10A rereplic: inactive; ELG1 genotox: 2.59µM; A-T KAP1 phos: inactive; ELG1 DNA repair: inconclusive; SW480 rerep: inactive; p53 reactivation: inconclusive

Results for N=C1/C(=C/c2cccn2Cc2ccc(F)cc2)C(=O)N=C2SC=CN12 ?
MCF10A rereplic: 4.6µM; ELG1 genotox: inactive; A-T KAP1 phos: inactive; ELG1 DNA repair: inactive; SW480 rerep: inactive; p53 reactivation: inactive

What do the screens show for `O=C(NNC(=O)C1CC(=O)N(Cc2ccccc2)C1)c1ccc(F)cc1` (stereo not given)?
MCF10A rereplic: inactive; ELG1 genotox: inactive; A-T KAP1 phos: inactive; ELG1 DNA repair: inactive; SW480 rerep: inactive; p53 reactivation: inactive

How did Cc1ccc(Cl)c(NC(=O)COC(=O)c2cc[n+]([O-])cc2)c1Cl do in these assays?
MCF10A rereplic: inactive; ELG1 genotox: inactive; A-T KAP1 phos: inactive; ELG1 DNA repair: inactive; SW480 rerep: inactive; p53 reactivation: inactive

Results for O=C(COC(=O)c1ccccc1Br)Nc1ccc(F)cc1 ?
MCF10A rereplic: inactive; ELG1 genotox: inconclusive; A-T KAP1 phos: inactive; ELG1 DNA repair: inconclusive; SW480 rerep: inactive; p53 reactivation: inactive

How did Cc1ccc(-c2noc(-c3ccoc3C)n2)cc1 do in these assays?
MCF10A rereplic: inactive; ELG1 genotox: 15µM; A-T KAP1 phos: inactive; ELG1 DNA repair: inconclusive; SW480 rerep: inactive; p53 reactivation: inactive

Results for CCCNC(=O)c1cccc(Cn2nc(C)c(Br)c2C)c1 ?
MCF10A rereplic: inactive; ELG1 genotox: inactive; A-T KAP1 phos: inactive; ELG1 DNA repair: inconclusive; SW480 rerep: inactive[9.22 µM]; p53 reactivation: inactive

What do the screens show for `CCCn1c(=NC(=O)c2ccncc2)c(C#N)cc2c(=O)n3cccc(C)c3nc21`?
MCF10A rereplic: inactive; SW480 rerep: inactive

What do the screens show for `Cc1cc(-c2cc(-c3ccccc3)on2)nc(NCC2CC2)n1`?
MCF10A rereplic: 18µM; ELG1 genotox: inactive; A-T KAP1 phos: inconclusive; ELG1 DNA repair: inactive; SW480 rerep: inactive; p53 reactivation: inactive

Results for Cc1ccc(NC(=O)c2ccc([N+](=O)[O-])cc2)cc1S(=O)(=O)N(C)C ?
MCF10A rereplic: inactive; ELG1 genotox: inactive; A-T KAP1 phos: inactive; ELG1 DNA repair: 18µM; SW480 rerep: inactive; p53 reactivation: inactive

How did CCNS(=O)(=O)c1ccc(CCC(=O)N2CCN(Cc3ccccc3)CC2)cc1 do in these assays?
MCF10A rereplic: inactive; ELG1 genotox: inactive; A-T KAP1 phos: inactive; ELG1 DNA repair: inactive; SW480 rerep: inactive

Results for O=C(NCC(c1ccco1)N1CCN(c2ccccc2F)CC1)c1ccco1 (stereo not given) ?
MCF10A rereplic: inactive; ELG1 genotox: inactive; A-T KAP1 phos: inactive; ELG1 DNA repair: inactive; SW480 rerep: inactive; p53 reactivation: inactive

What do the screens show for `COc1cc(C(N)=O)cc(Br)c1OCc1ccccc1`?
MCF10A rereplic: inactive; ELG1 genotox: inactive; A-T KAP1 phos: inactive; ELG1 DNA repair: inactive; SW480 rerep: inactive; p53 reactivation: inactive

What do the screens show for `O=C(C1CCC1)N1CCc2cc(S(=O)(=O)N3CCN(c4ccccn4)CC3)ccc21`?
MCF10A rereplic: inconclusive; ELG1 genotox: inactive; A-T KAP1 phos: inactive; ELG1 DNA repair: 18µM; SW480 rerep: inactive; p53 reactivation: inactive

How did COc1coc(/C=C/C(=O)O)cc1=O do in these assays?
MCF10A rereplic: inactive; ELG1 genotox: inactive; A-T KAP1 phos: inactive; ELG1 DNA repair: inactive; SW480 rerep: 1.46µM; p53 reactivation: inactive

Results for Cc1cc(/C=C(/C#N)C(=O)O)c(C)n1CCC(C)C ?
MCF10A rereplic: inconclusive; ELG1 genotox: inactive; A-T KAP1 phos: inactive; ELG1 DNA repair: inactive; SW480 rerep: inactive; p53 reactivation: inactive
